Assay results reported in PubChem BioAssay AID1894 (NMMLSC, 2009).
Hit rate of the full screen: of about 5,900 compounds, about 100 (1.7%) were called active.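 How the source made its calls: active means binding response below 72% of control, or above a set upper limit, though filed actives all read lower; inactive means the rest.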 The full list was thinned out, with actives kept by preference.

These compounds were tested against Mitogen-activated protein kinase kinase kinase 3 (Homo sapiens) (UniProt Q99759) (assay: MEKK3 wild-type PB1 binding to MEK5, inhibitors, confirmation, biochemical, bead multiplex flow cytometry, single concentration, wildtype (AID 1894;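 further: 100% = DMSO only wells and 0% = binding blocked by excess unlabeled MEK5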)). Conditions: Alexa488-MEK5 binding to MEKK3, at 10 µM, hits give low values.
Sequence of Mitogen-activated protein kinase kinase kinase 3 (Homo sapiens) (Q99759 whole entry, looked up): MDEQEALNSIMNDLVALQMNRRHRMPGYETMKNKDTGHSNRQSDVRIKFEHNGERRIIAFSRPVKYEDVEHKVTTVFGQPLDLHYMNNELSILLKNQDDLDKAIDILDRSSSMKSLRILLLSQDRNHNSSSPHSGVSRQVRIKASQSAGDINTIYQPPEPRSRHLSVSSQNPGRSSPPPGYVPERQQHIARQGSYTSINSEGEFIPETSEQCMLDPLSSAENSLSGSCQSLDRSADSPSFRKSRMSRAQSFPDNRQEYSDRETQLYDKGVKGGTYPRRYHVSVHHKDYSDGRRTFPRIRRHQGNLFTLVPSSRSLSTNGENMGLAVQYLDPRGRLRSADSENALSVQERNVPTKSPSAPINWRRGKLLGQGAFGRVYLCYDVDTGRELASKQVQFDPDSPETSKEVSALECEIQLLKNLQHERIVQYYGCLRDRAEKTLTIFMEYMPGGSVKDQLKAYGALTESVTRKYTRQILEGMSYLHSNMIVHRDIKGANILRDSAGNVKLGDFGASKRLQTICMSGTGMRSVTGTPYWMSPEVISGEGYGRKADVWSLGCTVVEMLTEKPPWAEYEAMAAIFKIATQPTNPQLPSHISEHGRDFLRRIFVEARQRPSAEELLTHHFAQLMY

| Compound | binding response (% of control) |
| --- | --- |
| COc1cccc(/C=N\NC(=O)C2=NNC(=O)C2C)c1O (configuration not stated) | 100% (inactive) |
| COc1cc(CC(=O)N/N=C/c2ccccc2)c([N+](=O)[O-])cc1OC | 104% (inactive) |
| COc1ccc(-c2[nH]ncc2CN(C)Cc2c(C)n[nH]c2C)c(OC)c1 | 109% (inactive) |
| Cc1no[n+]([O-])c1COc1ccccc1/C=C1\NC(=S)NC1=O | 101% (inactive) |
| O=C(NCc1ccccc1Cl)NC(=O)c1csc([N+](=O)[O-])c1 | 103% (inactive) |
| CN(CC(=O)Nc1cccc(F)c1)CC(=O)Nc1cccc([N+](=O)[O-])c1 | 103% (inactive) |
| COc1ccc(NC(=O)Cn2nnc(C(=O)NCCc3ccc(OC)c(OC)c3)c2N)cc1 | 102% (inactive) |
| O=C(NNc1c2ccccc2nc2ccccc12)c1cc2ccccc2cc1O | 51% (active) |
| Cc1cc2cc(CNC(=O)c3cccs3)ccc2[nH]1 | 77% (inactive) |
| C#CCOCCOCCOCCNc1nc(N2CCN(C(=O)[C@H](CCCCN)n3cc([C@@H](N)C(C)CC)nn3)CC2)nc(N2CCN(C(=O)[C@H](Cc3ccc(O)cc3)n3cc([C@@H](N)C(C)CC)nn3)CC2)n1 (some centres not stated) | 109% (inactive) |
| COc1cccc(OC)c1C(=O)Nc1ccc(Cc2ccncc2)cc1 | 101% (inactive) |
| CCO[C@H]1OC(C(=O)N2CCOCC2)=C[C@@H](c2ccc3c(c2)OCO3)[C@@H]1CCCO | 104% (inactive) |
| CC(C)C(=O)N1c2ccccc2NC2=C(C(=O)CCC2)C1c1ccc(N(C)C)cc1 (configuration not stated) | 106% (inactive) |
| O=C1NCC(=O)N(Cc2ccccc2)/C1=C/c1ccccc1 | 91% (inactive) |
| CN(C)CCCNC(=S)N1CCN(c2nc(-c3ccccc3)cs2)CC1 | 102% (inactive) |
| O=C(NCCCN1CCCCCC1)c1ccc(N2CCCC2=O)cc1 | 110% (inactive) |
| Cc1ccc(S(=O)(=O)NC(=O)N2CCCC(C)(C)C2)cc1 | 98% (inactive) |
| CN1C(=O)/C(=C\c2ccc(-c3ccccc3)o2)SC1=S | 70% (active) |
| Cc1cc(Cl)ccc1OCc1nc(-c2ccncc2)no1 | 79% (inactive) |
| COc1cccc(Nc2ncccc2C(=O)O)c1 | 101% (inactive) |
| O=C(O)CC(Cc1ccccc1)C(=O)Nc1ccc([N+](=O)[O-])cc1 (configuration not stated) | 100% (inactive) |
| COc1cccc(NC(=S)NCCCN2CCOCC2)c1 | 106% (inactive) |
| CCc1ccc2nc(Nc3ncc(C(C)=O)c(C)n3)nc(C)c2c1 | 102% (inactive) |
| Cc1cccc(CSc2nnc(C)c(=O)n2N)c1 | 103% (inactive) |
| Cc1ccc(CNC(=O)Cn2c(=O)c3sccc3n(Cc3cccc([N+](=O)[O-])c3)c2=O)cc1 | 102% (inactive) |
| CCOc1ccc(S(=O)(=O)N(CC(=O)O)c2ccccc2)cc1 | 106% (inactive) |
| N=c1c2c(-c3ccccc3)c(-c3ccccc3)n(Cc3ccccc3)c2ncn1CCCO | 110% (inactive) |
